Only some compounds are listed: those with a hit (about 21% of all), similar ones and a draw of the others.
Pf growth 96h: P. falciparum growth inhibition at 96 hour, primary screen for plastid delayed-death inhibitors | P. falciparum luciferase reporter growth, 96 h | Potency, µM (series often up to 28.7 µM), for inactives: at the top dose activity change, negative = inhibition, usual class: inhibitors | 6.9% of 320,000 active | AID 504834; note: potency is the fitted concentration of half-maximal effect; % is set by controls: 0 for no effect and ±100 for the full control effect
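Delayed-death screen, second-generation endpoint: infected erythrocytes, 2% hematocrit, 0.05% parasitemia final; 96 hours at 37 C, 5% CO2; luciferase detection reagent; luminescence decrease equals reduced growth.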
Pf growth 48h: inhibits P. falciparum growth in the first generation, 48 h; P. falciparum luciferase growth in erythrocytes, 48 h; Potency, µM (titrated, usually from 28.7 µM), inactives show at the top dose activity change, negative = inhibition, hits mostly inhibitors; 5.9% of 310,000 active; AID 504832; note: potency is the fitted concentration of half-maximal effect; % is set by controls: 0 for no effect and ±100 for the full control effect
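Luciferase-expressing parasites in RBCs, 2% Hct / 0.1% parasitemia final; RPMI 1640 + 0.5% Albumax; 37 C, 5% CO2, one generation; luminescence read-out, lower signal = inhibition.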
CHX counter: counter-screen for Shiga toxin inhibitors: cycloheximide protein synthesis inhibition; max response, %; 12% of 300,000 active; AID 2314; cell reporter, cycloheximide protein synthesis inhibition counterscreen; in the data active = max response mostly above about 13%, no sharp cut-off; inactive = mostly below about 14%; note: read at 38.3 µM for the half of the compounds with a filed dose; 0% is about no effect
NS1 inh: blocks influenza NS1 protein function; Potency, µM (titrated, usually from 46.1 µM), without a hit: top-dose activity, positive = more growth; 0.4% of 270,000 active; AID 2326; calls by dose curve; note: potency is the fitted concentration of half-maximal effect; actives are rising curves; nearly all actives have a fitted effect of over 50% in size
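Growth recovery, yeast-based: influenza A NS1 expressed in S. cerevisiae causes slow growth, and suppressors are detected by OD600. The parent strain without NS1 is used as positive control.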
Giardia FBPA inh: blocks Giardia fructose-bisphosphate aldolase activity; purified Giardia FBPA; Potency, µM (titrated, usually from 59.6 µM), for inactives: top-dose activity, negative = inhibition, most hits filed as inhibitors; 0.71% of 290,000 active; AID 2451; note: potency is the fitted concentration of half-maximal effect; % is set by controls: 0 for no effect and ±100 for the full control effect; nearly all actives have a fitted effect of over 55% in size
Target sequence (A8B2U2 whole entry, looked up): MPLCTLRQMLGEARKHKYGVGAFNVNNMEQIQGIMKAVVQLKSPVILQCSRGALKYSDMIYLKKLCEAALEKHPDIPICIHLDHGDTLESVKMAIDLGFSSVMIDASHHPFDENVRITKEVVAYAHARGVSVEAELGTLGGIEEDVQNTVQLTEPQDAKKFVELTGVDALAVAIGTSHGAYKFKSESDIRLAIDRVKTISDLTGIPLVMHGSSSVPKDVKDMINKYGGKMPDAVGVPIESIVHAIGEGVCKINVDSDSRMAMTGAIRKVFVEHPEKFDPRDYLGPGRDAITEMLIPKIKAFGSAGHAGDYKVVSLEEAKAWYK
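40 nM FBPA preincubated 10 min at RT with compound (up to 57.5 uM final), then substrate plus GAPDH/TPI/NAD/arsenate coupling and diaphorase/resazurin added. Fluorescence read after 20 min at RT, 525/598 nm.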
Shiga inhibitor: inhibitors of Shiga toxin in Vero cells. Vero cells, Shiga toxin protein synthesis inhibition reporter. inhibition, % at 38.7 µM. 9.2% of 290,000 active. AID 2315; in the data active = inhibition mostly above about 28%, no sharp cut-off; inactive = mostly below about 43%; note: 0% is about no effect
Numbers without * were called inactive; i = inactive; ? = inconclusive; · = no result given; + = active, no number; [ ] = remark or other dose. Unless noted, calls come from the whole dose curve; as a rule, active = well fitted curve in the direction sought with a large enough effect; inconclusive = small, poorly fitted or top-dose-only effect, or another doubt; inactive = no such curve, though single readings can be large; an effect the other way counts as inactive or inconclusive.

SMILES	Pf growth 96h	Pf growth 48h	CHX counter	NS1 inh	Giardia FBPA inh	Shiga inhibitor
COc1cc(NC2c3ncccc3C(=O)N2Cc2ccco2)cc(OC)c1 (configuration not stated)	3.7µM*	?	9	1%	-28%	-1
CNC(=S)N(CCCO)Cc1cc2cc3c(cc2[nH]c1=O)OCO3	9%	1%	-8	2%	-8%	1
O=C(CC(c1cccs1)S(=O)(=O)c1ccccc1)c1ccc(F)cc1 (configuration not stated)	13%	6%	52*	0%	-5%	33*
Cc1nn(-c2ccc(N3CCOCC3)nn2)c(C)c1CCC(=O)Nc1ccc(F)cc1	?	-5%	21*	2%	-15%	10
Cn1c(=O)c2sccc2n2c(CCCC(=O)NCCc3ccccc3)nnc12	?	?	9	-1%	2%	-14
CC(=O)c1c(C)[nH]c(C(=O)CSc2nnc(-c3cccs3)n2Cc2ccccc2)c1C	·	9.3µM*	0	?	-4%	-23
Cc1cccc(C)c1NC(=O)[C@@]1(CC(=O)O)CC(/C=C/c2ccccc2)=NO1	23%	-3%	-5	1%	6%	-9
COC(=O)c1c(NC(=O)CN2CCOCC2)sc2c1CCC(C)C2 (configuration not stated)	48%	51%	2	-35%	3%	47
O=C(Nc1ccc([N+](=O)[O-])cn1)c1cc(-c2cccc(Cl)c2)nc2ccccc12	-21%	2.1µM*	-4	12%	-4%	-5
COCCCNC(=S)NNC(=O)c1cc(C2CC2)nc2ccccc12	-35%	?	2	0%	3%	-14
COc1cccc(CNC(=O)CCC2CCCN(C(=O)c3ccccc3N(C)C)C2)c1 (configuration not stated)	?	?	8	8%	·	6
O=C(COc1ccc2ccccc2c1Br)Nc1cccnc1	-11%	58%	37*	-46%	·	138*
COc1ccccc1CCNC(=O)C(C)n1nc(C)c2c(C)n(-c3ccccc3)nc2c1=O (configuration not stated)	12µM*	-12%	-4	10%	-9%	-3
Cc1cccc(NC(=O)CCS(=O)(=O)c2ccccc2)c1	-2%	90%	30*	0%	0%	47*
O=P(O)(O)OC1[C@H](O)[C@H](OP(=O)(O)O)C(OP(=O)(O)O)[C@H](OP(=O)(O)O)[C@H]1O (some centres not stated)	·	·	-10	·	9%[2.35 µM]	i
COc1c(Cl)cnn(-c2ccccc2)c1=O	0%	-5%	1	-4%	0%	-6
O=C(NCc1cccnc1)/C(=C/c1ccc(-c2cccc(Cl)c2)o1)S(=O)(=O)c1ccccc1	3.3µM*	13µM*	-9	-11%	-2%	-27
CC(=O)/C(N=Nc1ccc(SC(F)F)cc1)=C(\C)O	99%	11%	44*	·	-15%	59*
N#Cc1c(-c2ccc(Cl)cc2)cc(-c2ccccc2)nc1SCC(=O)O	?	21%	-1	-4%	11%	-6
CN(Cc1ccccc1)S(=O)(=O)c1ccc2c(c1)NC(=O)CC(=O)N2	10µM*	51%	-1	-2%	2%	-3
CN(C)c1ccc(/C=N\Nc2ccccn2)cc1	27%	113%	24*	-12%	16%	47*
O=C(COC(=O)c1ccccc1NC(=O)C1CC1)c1ccc2c(c1)OCCO2	?	4%	54*	3%	-1%	75*
COC(=O)c1cc2oc3ccccc3c2n1CC(=O)Nc1ccccc1OC	?	·	-1	1%	3%	20
COc1ccc2oc(=O)c(NC(=O)C3CCCCC3)cc2c1	13µM*	72%	-3	2%	5%	3
CC(=O)Cn1ncc(Br)c(Br)c1=O	-8%	?	0	-6%	1%	-16
SMILES	Pf growth 96h	Pf growth 48h	CHX counter	NS1 inh	Giardia FBPA inh	Shiga inhibitor
Cc1ccc2[nH]c(-c3ccccc3)c(CN(C)C)c(=O)c2c1	?	?	41*	5%	10%	46
Cc1cnc(NC(=O)Nc2ccc(Cl)cc2)s1	-4%	141%	57*	·	2%	153*
CCCCNC(=O)[C@H]1N2C(=O)c3c(ccc(OC)c3OC)C2SC1(C)C (some centres not stated)	?	·	-3	1%	-27%	18
N#C/C(=C/c1cn(-c2ccccc2)nc1-c1cccc(OCc2ccc(F)cc2)c1)C(=O)NCCCn1ccnc1	2.1µM*	3.7µM*	9	?	4%	15
O=C(NCc1ccccn1)C(=O)NCC1OCCN1S(=O)(=O)c1ccc([N+](=O)[O-])cc1 (configuration not stated)	-10%	-13%	2	1%	11%	-10
Clc1ccc(-c2csc(Nc3cccnc3)n2)cc1	2%	10%	12	2%	0%	34
Cc1ccc(C)n1-c1nccc(-c2cccs2)n1	?	9%	5	21%	-1%	4
CC(C)OC(=O)C[C@H](NC(=O)OC(C)(C)C)c1ccccc1	·	·	·	·	3%[12.9 µM]	·
CCC(=O)N1CCN(c2ccc(NC(=O)c3ccc4c(c3)OCCO4)cc2)CC1	106%	-11%	19*	·	3%	36
O=C(Nc1ccc(S(=O)(=O)N2CCCC2)cc1)c1ccc(CN2CCc3ccccc3C2)cc1	-10%	?	-2	-14%	-17%	3
COc1ccc(CC(=O)Nc2ccc(C(=O)Nc3ccccc3C(=O)O)cc2)cc1OC	?	6%	23*	-1%	15%	-16
CC(C)c1cccc(C(C)C)c1NC(=O)CN1CCCC1	11%	?	-2	-10%	0%	-7
O=C(CSc1nnnn1CCCO)Nc1ccc2c(c1)OCO2	33%	50%	5	·	5%	2
COC(=O)C1=C[C@@H](C(=O)OC)[C@@H]2C3=C(C(=O)[C@@]2(CC(C)C)NC(=O)c2ccccc2)[C@H](C)n2c(=O)n(-c4ccccc4)c(=O)n2[C@@H]3C1	·	·	-5	·	-9%	0
O=C1CCC/C1=C/Nc1cccc(F)c1	0%	20%	16*	0%	-14%	53*
O=C(c1ccccc1)c1cc2cc(Cl)ccc2[nH]1	38%	106%	32*	2%	2%	40*
Cc1ccc(C(=O)O/N=C(\N)Cc2ccc([N+](=O)[O-])cc2)c(Cl)c1	-21%	?	9.8*	-76%	-3%	42
Cc1c(Cl)cccc1N/C(=N/S(=O)(=O)c1cccs1)c1ccccc1	?	-1%	-4	-2%	0%	-19
COc1ccc(-n2c(C)c(C)c3c(NCCCN(C)C)ncnc32)cc1	-14%	-18%	-4	0%	14%	-14
COC(=O)c1oc2ccc(Br)cc2c1-n1cccc1	?	6%	-4	-14%	5%	-6

Assay outcomes (PubChem)
